Ba/F3 V617F tox: reduced viability of JAK2V617F-dependent Ba/F3 cells, primary screen, JAK2V617F inhibitor project, cell-based, Ba/F3 EpoR-JAK2V617F, luminescence; ATP luminescence; inhibition, % at 5.6 µM; 1.1% of 220,000 active; AID 1446, 2008;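 active means inhibition above the campaign mean plus 3 SD over all tested compounds, cut at about 24% in these data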;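 further: cytokine-independent growth of Ba/F3 cells driven by EpoR plus mutant JAK2; 0% = DMSO-treated cells and 100% = JAK inhibitor I control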
APP transl inh: inhibitors of APP translation via 5'UTR reporter, primary screen, APP 5'UTR luciferase, SH-SY5Y cells; SH-SY5Y APP 5'UTR-luciferase reporter, luminescence; inhibition, % at 2 µM; 0.82% of 190,000 active; AID 1285, 2008;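 active means inhibition above a set limit, derived from the sample mean plus 3 SD, cut at about 45% in these data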
BaF3 tox: parental Ba/F3 cell viability inhibition, counter-screen for JAK2V617F inhibitor project, murine pro-B, CellTiter-Glo luminescence; CellTiter-Glo ATP luminescence; inhibition, % at 5.6 µM; 1.1% of 220,000 active; AID 1486, 2009;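 active means inhibition above a per-campaign cutoff, the mean inhibition of all tested compounds plus 3 SD, cut at about 27% in these data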;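 further: 0% = DMSO wells and 100% = JAK Inhibitor I control wells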
KLF5 inh: KLF5 expression inhibitors, primary screen, DLD-1 cells, luminescence; DLD-1 KLF5 promoter-luciferase reporter; inhibition, % at 5 µM; 0.23% of 290,000 active;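 active means inhibition above a per-plate limit of that plate's mean compound inhibition plus 3 SD, cut at about 60% in these data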;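 further: 0% = DMSO wells and 100% = LY294002 at 200 µM; higher means less KLF5 promoter-driven luciferase light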
IEC-6 tox: cytotoxicity in IEC-6 intestinal epithelial cells, primary screen, cytotoxicity control for KLF5 inhibitor project, cell-based, luminescence; AID 1825, 2009; IEC-6 cytotoxicity, luminescence viability; 0.78% of 290,000 active; inhibition, % at 5 µM; in the data active means inhibition above about 22%;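 further: 0% = plate median of test compound wells and 100% = cytotoxic reference compound wells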
aSyn UTR inh: MLPCN primary screen, SNCA 5' untranslated region | alpha-synuclein 5'UTR reporter, inhibitor activity | inhibition, % (tested at 7.5 µM) | 0.82% of 300,000 active; in the data active means inhibition above about 60%;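 further: H4 neuroglioblastoma cells stably carrying SNCA 5'UTR luciferase fusion; 0% = DMSO wells and 100% = positive control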
BaF3 tox 2: parental Ba/F3 cell viability inhibition, counter-screen for JAK2V617F inhibitor project, murine pro-B, CellTiter-Glo luminescence; shares compounds with Ba/F3 V617F tox; cells kept alive by added IL-3; inhibition, % at 5.6 µM; 31% of 580 active; AID 1520, 2009;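 active means cell growth inhibition above the hit limit set in the earlier mutant JAK2 cell screen, cut at about 27% in these data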;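 further: plate controls were DMSO-treated cells for no effect and JAK Inhibitor I control wells for full effect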
JAK2V617F confrm: viability loss in Ba/F3 EpoR-JAK2V617F cells, confirmation, JAK2V617F inhibitor project, cell-based, luminescence, triplicate | shares compounds with Ba/F3 V617F tox | CellTiter-Glo luminescence | inhibition, % at 5.6 µM | 66% of 580 active | AID 1521, 2009;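 active means mean inhibition above the hit cutoff derived in the earlier primary screen, cut at about 25% in these data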;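 further: 0% = DMSO-treated cells and 100% = JAK inhibitor I control wells; higher means lower luminescence from reduced cell ATP and viability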
Active calls of the source: *. In the library only some 2.1% were active in any assay of this set; here they are far more common.

Results for OCCCNc1ncnc2scc(-c3ccc(Cl)cc3)c12 ?
KLF5 inh: -3; IEC-6 tox: -7; aSyn UTR inh: 19

How did CC(=O)n1cc(N(C(=O)CCl)c2ccc(Cl)cc2)c2ccccc21 do in these assays?
Ba/F3 V617F tox: 98*; BaF3 tox: 13; KLF5 inh: -24; IEC-6 tox: 9; aSyn UTR inh: 103*; BaF3 tox 2: 104*; JAK2V617F confrm: 98*

How did CCCCn1c(=N)n(CC(O)COc2ccc(C)cc2)c2ccccc21 (configuration not stated) do in these assays?
Ba/F3 V617F tox: 65*; APP transl inh: 11; BaF3 tox: 16; KLF5 inh: -2; IEC-6 tox: 7; aSyn UTR inh: 1; BaF3 tox 2: 5; JAK2V617F confrm: 48*

Results for COc1ccc(C2=Nn3c(nnc3C3CCCCC3)SC2)cc1OC ?
Ba/F3 V617F tox: 25*; APP transl inh: -14; BaF3 tox: 10; KLF5 inh: 4; IEC-6 tox: 8; aSyn UTR inh: 16; BaF3 tox 2: 13; JAK2V617F confrm: 51*

How did O=[N+]([O-])c1cnc(Sc2ccncn2)s1 do in these assays?
Ba/F3 V617F tox: 73*; BaF3 tox: -7; KLF5 inh: -5; IEC-6 tox: 12; aSyn UTR inh: -1; BaF3 tox 2: 29*; JAK2V617F confrm: 96*

Results for Cc1ccc(C(=O)N/C(=C\c2cn(C)c3ccccc23)C(=O)NCCCN2CCOCC2)cc1 ?
KLF5 inh: -7; IEC-6 tox: 2; aSyn UTR inh: 9

Results for O=C(N1CCOCC1)N1CCN(C(=O)N(c2ccccc2)c2ccccc2)CC1 ?
Ba/F3 V617F tox: -2; APP transl inh: 57*; BaF3 tox: 1; KLF5 inh: -14; IEC-6 tox: -2; aSyn UTR inh: 24

Results for COc1ccc(C(NC(C)=O)c2ccc3cccnc3c2O)c(OC)c1 (configuration not stated) ?
aSyn UTR inh: 83*

How did CCOC(=O)c1c(CSc2cccs2)n(C)c2cc(Br)c(O)c(CN(C)C)c12 do in these assays?
Ba/F3 V617F tox: -2; APP transl inh: -7; BaF3 tox: 1; KLF5 inh: -6; IEC-6 tox: -2; aSyn UTR inh: 6

What do the screens show for `COC(=O)c1c(C)[nH]c(C(=O)N2CCN(c3ccc(OC)cc3)CC2)c1C`?
Ba/F3 V617F tox: 1; APP transl inh: 7; BaF3 tox: 9; KLF5 inh: -34; IEC-6 tox: -1; aSyn UTR inh: -43

Results for CCCC(NC(=S)NCC1CCCO1)C12CC3CC(CC(C3)C1)C2 (configuration not stated) ?
Ba/F3 V617F tox: 3; APP transl inh: 4; BaF3 tox: 8; KLF5 inh: -36; IEC-6 tox: 4; aSyn UTR inh: -5

How did COc1ccccc1-n1c(-c2ccccc2)c[nH]c1=S do in these assays?
Ba/F3 V617F tox: -6; APP transl inh: -4; BaF3 tox: -3; KLF5 inh: -15; IEC-6 tox: 0; aSyn UTR inh: -24

What do the screens show for `CCC(C)NC(=O)c1cc2c(=O)[nH]c3ccc(C)cc3c2s1` (configuration not stated)?
KLF5 inh: -40; IEC-6 tox: 2; aSyn UTR inh: -12

How did CCCNC(=O)c1ccc2c(=O)c(O)c(-c3ccsc3)[nH]c2c1 do in these assays?
aSyn UTR inh: 87*

What do the screens show for `O=C(NC1CCCCC1)C1CC(=O)N(c2ccccc2)C1` (configuration not stated)?
KLF5 inh: -17; IEC-6 tox: 1; aSyn UTR inh: -8

Results for Cc1ccc(NC(=O)C(=Cc2ccc(C(=O)O)cc2)C(=O)Nc2ccc(C)cc2C)c(C)c1 ?
Ba/F3 V617F tox: 36*; BaF3 tox: 1; KLF5 inh: 4; IEC-6 tox: -8; aSyn UTR inh: 40; BaF3 tox 2: 6; JAK2V617F confrm: 61*

How did CCOC(=O)N1CCN(Cc2ccc(O)c3ncccc23)CC1 do in these assays?
Ba/F3 V617F tox: 3; APP transl inh: 11; BaF3 tox: 7; KLF5 inh: 8; IEC-6 tox: 7; aSyn UTR inh: 18

Results for COc1ccc(COc2cc(-c3cccc(OC)c3)nc3ccc(NC(=O)c4ccccc4)cc23)cc1 ?
Ba/F3 V617F tox: 0; APP transl inh: -1; BaF3 tox: 6; KLF5 inh: -13; IEC-6 tox: 5; aSyn UTR inh: -1

What do the screens show for `CCC(C)NC(=O)c1cn(-c2cccc(OC)c2)c(=O)c2ccccc12` (configuration not stated)?
KLF5 inh: -3; IEC-6 tox: 0; aSyn UTR inh: -3

Results for CCc1ccc(NC(=O)c2noc3c2CCc2ccccc2-3)cc1 ?
Ba/F3 V617F tox: 61*; APP transl inh: -1; BaF3 tox: 24; KLF5 inh: -31; IEC-6 tox: 3; aSyn UTR inh: -95; BaF3 tox 2: -3; JAK2V617F confrm: -13

Results for Cc1ccc(O)c(NC(=O)CSc2ccc(Cl)cc2)c1 ?
Ba/F3 V617F tox: 43*; APP transl inh: -17; BaF3 tox: 23; KLF5 inh: -34; IEC-6 tox: 1; aSyn UTR inh: -177; BaF3 tox 2: 21; JAK2V617F confrm: 71*

What do the screens show for `CC(=O)c1ccc(OCc2cc(C(=O)N3CC4C[C@@H]5CC3C[C@H](C4)C5)no2)cc1`?
KLF5 inh: -163; IEC-6 tox: 0; aSyn UTR inh: -134

Results for CCOc1ccc(NC2=NC(C)(C)N=C(N)N2)cc1 ?
Ba/F3 V617F tox: 41*; APP transl inh: -2; BaF3 tox: 26; KLF5 inh: -9; IEC-6 tox: -2; aSyn UTR inh: 0; BaF3 tox 2: 83*; JAK2V617F confrm: 93*

How did CC(C)C[C@H](NC(=O)OC(C)(C)C)c1nnc(SCC(=O)Nc2ccc(Br)cc2)o1 do in these assays?
Ba/F3 V617F tox: 99*; APP transl inh: -5; BaF3 tox: 3; KLF5 inh: -5; IEC-6 tox: -4; aSyn UTR inh: -7; BaF3 tox 2: -6; JAK2V617F confrm: -1

What do the screens show for `CN1CCN(S(=O)(=O)c2ccc(N3CCN(C(c4ccccc4)c4ccccc4)CC3)nc2)CC1`?
Ba/F3 V617F tox: 1; APP transl inh: -20; BaF3 tox: 4; KLF5 inh: 3; IEC-6 tox: -2; aSyn UTR inh: 0
